The values that follow come from PubChem BioAssay (NCI).

Common to all, as to assay: NCI-60 one-dose screen, 48 h (100 = growth as untreated, 0 = no growth, -100 = all killed)
Experiment [1] deals with SK-MEL-2 melanoma. To be noted: 10 µM unless noted.
Experiment [2] concerns EKVX NSCLC. As to conditions: 10 µM unless noted.
The subject of experiment [3] is SN12C renal. To be noted: 10 µM unless noted.
Experiment [4] deals with UO-31 renal. As to conditions: 10 µM unless noted.
Experiment [5] has as its system TK-10 renal. As to conditions: 10 µM unless noted.
Experiment [6] relates to CAKI-1 renal. To be noted: 10 µM unless noted.
Experiment [7] relates to A498 renal. To be noted: 10 µM unless noted.
In experiment [8] the test system is CCRF-CEM leukemia. To be noted: 10 µM unless noted.
For experiment [9], the system named is SR leukemia. To be noted: 10 µM unless noted.
Experiment [10] relates to RPMI-8226 leukemia. As to conditions: 10 µM unless noted.
The subject of experiment [11] is OVCAR-8 ovarian. As to conditions: 10 µM unless noted.
The subject of experiment [12] is OVCAR-4 ovarian. As to conditions: 10 µM unless noted.
The test system of experiment [13] is SK-OV-3 ovarian. To be noted: 10 µM unless noted.
Experiment [14] concerns IGROV1 ovarian. To be noted: 10 µM unless noted.
The test system of experiment [15] is OVCAR-3 ovarian. To be noted: 10 µM unless noted.
Experiment [16] has as its system HS 578T breast. To be noted: 10 µM.
For experiment [17], the system named is NCI/ADR-RES ovarian. As to conditions: 10 µM unless noted.
Experiment [18] concerns MOLT-4 leukemia. As to conditions: 10 µM unless noted.
Experiment [19] concerns OVCAR-5 ovarian. To be noted: 10 µM unless noted.
Experiment [20] relates to ACHN renal. As to conditions: 10 µM unless noted.

This is part of a sample that, as a whole, favours compounds with a hit. Of some 83,000 tested, about 20% had one in any assay.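 The endpoint reported here, percent growth, reads 100 for growth as untreated, 0 for no net growth and -100 for all cells dead.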 Values without a mark were called inactive. Activity calls are given as the source filed them. The calls were made as follows: active = growth percent below 10; inactive = the rest.

In the case of `CC[C@H](Nc1nc(C)nc(N)c1C#N)c1nc2cccc(NCc3ccc(C(=O)NO)cc3)c2c(=O)n1-c1ccccc1`, the growth in experiment [1] is 67.2%; in [2], 12.7%; in experiment [3], 7.89% (active); in experiment [4], -12.5% (active); in experiment [5] it was 2% (active); in [6] it was -11.1% (active). The growth is -27.1% (active) in [7]; 6.17% (active) in experiment [8]; 0.66% (active) in experiment [9]; 10.7% in experiment [10]; 2.46% (active) in experiment [11]; 5.36% (active) in experiment [12]. In addition, the growth in experiment [13] was -16.2% (active); in experiment [14], 5.14% (active); in experiment [15] it was 4.73% (active); in experiment [16] it was 21.6%; in experiment [17] it was 59.4%.
For `COc1cc2nccc(Oc3ccc(NC(=O)C4(C(=O)Nc5ccc(F)cc5)CC4)cc3)c2cc1Oc1ccc(N)cn1`, the growth in [1] was 54.3%; in [2] it was 15.9%; in experiment [3], 14.8%; in [4], 19.8%; in experiment [5], 36.3%; in experiment [6], 43.5%. Moreover, the growth in experiment [8] was 61.2%; in experiment [18] it was 29.5%; in experiment [9], 11.9%; in experiment [10] it was 48.5%; in experiment [11] it was 47.1%; in [19], 40%. For the same compound, the growth in [12] is 29.9%; in experiment [13], 61.3%; in experiment [14], -24.1% (active); in [15], 49.9%; in [16] it was 7.33% (active); in experiment [17], 73.8%.
On to `CN1CCN(Cc2ccc(NC(=O)c3cccc(C#Cc4cnc(N)c5ncccc45)c3F)cc2C(F)(F)F)CC1`, for which the growth is -1.16% (active) in experiment [1]; 66.8% in experiment [2]; 44.5% in [3]; -96.6% (active) in experiment [4]; 56.2% in [5]; 33.6% in experiment [6]. Besides, the growth in experiment [7] is -15.1% (active); in experiment [8], 7.7% (active); in [18], 1.77% (active); in experiment [9], -3.15% (active); in experiment [10], -9.88% (active); in experiment [11] it was -49.3% (active). Besides, the growth is -5.62% (active) in experiment [19]; 49.6% in experiment [12]; 22.3% in experiment [13]; 24.5% in [14]; 73.2% in [15]; 18% in experiment [16]. Further, the growth in experiment [17] is 61.3%.
As for `CN1CCN(Cc2ccc(NC(=O)c3cnc(F)c(C#Cc4cnc(N)c5ncccc45)c3)cc2C(F)(F)F)CC1`, the growth in experiment [1] was -30.1% (active); in experiment [2], 23.7%; in [3], 11.7%; in [4], 7.5% (active); in [5], 28.7%; in experiment [6] it was 13.1%. Also, the growth in experiment [7] was -25.8% (active); in experiment [8], 18.2%; in experiment [18] it was 8.73% (active); in experiment [9], 13.4%; in experiment [10] it was 18.2%; in [11], 29.6%. Moreover, the growth in experiment [19] is 37.2%; in experiment [12] it was 16.6%; in [13], 3.65% (active); in experiment [14], 13.9%; in experiment [15], 46.2%; in experiment [17], 29.9%.
On to `C#CC[C@@H]1C[C@]2(C)[C@H]3CC=C4[C@H]5[C@@H](C)[C@H](C)CC[C@]5(C(=O)NCCCN5CCN(CCCN)CC5)CC[C@@]4(C)[C@]3(C)CC[C@H]2C(C)(C)[C@H]1OC(C)=O`, for which the growth is -57.3% (active) in experiment [1]; -83.4% (active) in experiment [2]; -43.8% (active) in experiment [3]; -84.2% (active) in experiment [4]; -74.9% (active) in [20]; -68% (active) in [6]. For the same compound, the growth in experiment [7] was 111%; in experiment [8] it was -29.4% (active); in experiment [18], -38.1% (active); in [9], -5.62% (active); in experiment [10] it was -52.1% (active); in experiment [11] it was -58.3% (active). Also, the growth in experiment [19] was 29.4%; in experiment [12], -17.5% (active); in experiment [13] it was 115%; in experiment [14], -60.5% (active); in [15], -73.7% (active); in experiment [16], -25.3% (active). For the same compound, the growth in experiment [17] was 61.7%.
Turning to `O=C1c2ccccc2C2N1CCC1CCc3ccccc3N12` (stereo not given), the growth is 99.7% in experiment [1]; 104% in experiment [2]; 94.8% in experiment [3]; 55.1% in experiment [4]; 108% in [5]; 88.4% in experiment [6]. Also, the growth is 75.5% in experiment [7]; 105% in experiment [8]; 101% in experiment [18]; 114% in [9]; 105% in experiment [10]; 101% in experiment [11]. Besides, the growth in experiment [19] is 92%; in experiment [13] it was 109%; in experiment [15], 115%; in experiment [16] it was 99.8%; in experiment [17], 103%.
For `COc1ccc2[nH]c(C(=O)OCc3ccc4c(Br)cc(Br)c(O)c4n3)cc2c1`, the growth in experiment [1] was -40.3% (active); in [2] it was -70.9% (active); in experiment [3] it was -71.2% (active); in [4], -100% (active); in experiment [20], -98.3% (active); in experiment [6] it was -98.7% (active). For the same compound, the growth in experiment [7] was -17.1% (active); in [8], 3.76% (active); in [18], -8.86% (active); in experiment [9], 2.81% (active); in experiment [10] it was -24.2% (active); in experiment [11] it was -27.7% (active). Further, the growth in [19] is -48.4% (active); in experiment [12], -44.2% (active); in [13], 62.6%; in experiment [14], -90.9% (active); in experiment [15], -91.3% (active); in experiment [16], -15.4% (active). Besides, in experiment [17], the growth is -30.6% (active).
Consider `CC(=O)N(C)c1ccc(Nc2cc(C)[nH]c3ccc4ncnc4c23)cc1`, for which the growth was 116% in [1]; 79.4% in experiment [2]; 61.7% in [3]; 72.6% in [4]; 79.3% in [5]; 80.3% in experiment [6]. Moreover, the growth in experiment [7] is 78.5%; in experiment [8], 28.9%; in [18], 1.82% (active); in experiment [9], 11.1%; in experiment [10] it was 56.2%; in [19], 63.5%. The growth was 77.9% in experiment [12]; 74.3% in [13]; 1.11% (active) in [14]; 76.3% in [15]; 75.1% in experiment [16]; 101% in experiment [17].
